# STK33 kin inh = human STK33 kinase inhibition; ADP-Glo luminescence, MBP substrate; Q9BYT3; hit rate 0.44% among 27,000; inhibition, % at 12.5 µM; in the data active means inhibition above about 20%
# Target sequence (Q9BYT3 whole entry, looked up): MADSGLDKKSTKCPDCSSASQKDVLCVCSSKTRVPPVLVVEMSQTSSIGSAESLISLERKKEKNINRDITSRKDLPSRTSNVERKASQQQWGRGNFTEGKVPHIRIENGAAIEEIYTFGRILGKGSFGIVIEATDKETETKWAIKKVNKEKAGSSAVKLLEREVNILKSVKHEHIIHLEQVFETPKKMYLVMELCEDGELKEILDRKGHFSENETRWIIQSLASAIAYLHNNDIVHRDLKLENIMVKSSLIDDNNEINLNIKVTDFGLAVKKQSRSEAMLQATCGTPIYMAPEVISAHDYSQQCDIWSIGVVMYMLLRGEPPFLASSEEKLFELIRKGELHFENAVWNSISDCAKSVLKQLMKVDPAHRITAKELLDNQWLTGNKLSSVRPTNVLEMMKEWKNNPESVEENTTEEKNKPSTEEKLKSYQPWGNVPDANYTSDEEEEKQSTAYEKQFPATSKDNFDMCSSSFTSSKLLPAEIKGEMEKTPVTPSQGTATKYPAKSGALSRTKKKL
# NOMO-1 viab = STK33 inhibitor candidate reducing NOMO-1 cell viability; AID 2330; NOMO-1 AML viability, CellTiter-Glo luminescence, 72 h; inhibition, % (no concentration beside the values); hit rate 7.5% among 37,000; in the data active means inhibition above about 80%
# PD-1 reverse act = activators reversing PD-1 mediated T-cell inhibition | 29,000 tested, under 10 active | primary human CD4 T cells, PD-L1 beads, CellTiter-Glo 96 h | activation, % (no concentration beside the values) | AID 2316; call rule not given here;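 further: 0% = median vehicle wells and 100% = positive control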
# * = called active by the depositor; x = no result given. Only a selection was taken, and hits are over-represented in it overall.
SMILES,STK33 kin inh,NOMO-1 viab,PD-1 reverse act
CC1(C)CC(NC(=O)CC(c2ccc(F)cc2)c2ccco2)CCO1 (stereo not given),-0.5,-6.4,0.2
C[C@@H]1CN([C@H](C)CO)C(=O)c2cccc(NC(=O)CCCCCC(=O)Nc3ccccc3N)c2O[C@H]1CN(C)Cc1ccncc1,x,8.4,1.8
COc1ccc(S(=O)(=O)Nc2ccc3c(c2)C(=O)N([C@@H](C)CO)C[C@@H](C)[C@H](CN(C)Cc2ccc(Oc4ccccc4)cc2)O3)cc1,1.9,108.0*,-1.8
O=C(CSc1nc2sc3c(c2c(=O)n1Cc1ccco1)CCC3)N1CCCc2ccccc21,-1.5,18.3,-1.5
C[C@@H]1CCCCO[C@H](CN(C)CC2CCCCC2)[C@@H](C)CN([C@H](C)CO)C(=O)c2cc(NC(=O)Nc3ccc(F)cc3)ccc2O1,3.3,65.7,-2.6
Nc1cc(OC(=O)c2ccccc2)nn1S(=O)(=O)c1ccccc1,-0.3,8.8,-0.1
CS(=O)(=O)N(CC(=O)Nc1ccc(C(F)(F)F)cc1)c1cccc([N+](=O)[O-])c1,-9.5,121.3*,-2.4
C[C@H](CO)N1C[C@H](C)[C@@H](CN(C)Cc2ccc(C(F)(F)F)cc2)Oc2c(NC(=O)c3nc4ccccc4s3)cccc2C1=O,x,106.1*,-3.4
COc1ccc(-c2[nH]nc(SC)c2C#N)cc1,x,34.5,-0.1
C[C@@H]1CN([C@H](C)CO)C(=O)c2cccc(NC(=O)Nc3ccc(F)cc3)c2O[C@H]1CN(C)S(=O)(=O)c1ccc(Cl)cc1,x,12.0,x
CCOc1ccccc1CNc1nc2nc(C)c(Cl)c(C)n2n1,-6.4,-10.0,x
Cn1c(SCC(=O)Nc2ccccc2C(F)(F)F)nnc1-c1cccc(N)c1,6.3,-14.5,1.9
C[C@@H]1CN([C@@H](C)CO)C(=O)c2cc(NC(=O)Nc3ccc(C(F)(F)F)cc3)ccc2O[C@H]1CN(C)CC1CCCCC1,2.3,117.6*,-5.9
COc1cc2c(cc1NC(=O)CSc1nnnn1C)oc1ccccc12,1.0,51.3,-3.4
Cc1cccc(N(CC(=O)NC(C)(C)C)S(=O)(=O)c2ccc(Cl)cc2)c1,1.4,-9.9,1.5
CC(=O)Nc1ccc(C(=O)CSc2cc(C)c3ccccc3n2)cc1,-3.5,14.0,x
C[C@@H]1CN([C@@H](C)CO)C(=O)c2cccc(NC(=O)C3CCCCC3)c2O[C@@H]1CN(C)Cc1ccc(C(=O)Nc2ccccc2N)cc1,x,126.6*,-4.5
C[C@H]1CN([C@@H](C)CO)C(=O)c2cccc(NC(=O)NC3CCCCC3)c2O[C@H]1CN(C)Cc1ccc(C(=O)Nc2ccccc2N)cc1,x,128.5*,-0.6
COc1cc(OC)cc(-c2nnc(SCC(=O)Nc3ccc(Cl)cc3)n2-c2ccc(F)cc2)c1,7.9,24.7,-0.3
CCN1C(=O)c2cccc3c(S(=O)(=O)N4CCCC4C(=O)O)ccc1c23 (stereo not given),0.2,-8.3,0.7
Cc1cc(C)c2nc(-c3ccccn3)cc(C(=O)NCc3ccc(S(N)(=O)=O)cc3)c2c1,6.2,112.5*,x
Cc1c(C(N)=O)nnc2cc(-c3ccccc3)nn12,x,27.8,2.2
COc1ccc(C(=O)Nc2sc3c(c2C(=O)NC2CCS(=O)(=O)C2)CCCC3)cc1OC (stereo not given),3.0,-3.1,0.6
Oc1c(C(c2ccncc2)N2CCCC2)ccc2cccnc12 (stereo not given),x,143.2*,-4.4
C[C@H](CO)N1C[C@H](C)[C@H](CN(C)Cc2ccc(C(=O)Nc3ccccc3N)cc2)Oc2c(NC(=O)Nc3ccc(F)cc3)cccc2C1=O,x,97.1*,0.1
SMILES,STK33 kin inh,NOMO-1 viab,PD-1 reverse act
Cc1cc(-c2ccccn2)n[nH]c1=O,x,13.6,-0.1
COC(=O)c1ccccc1NC(=O)Cn1nnc(-c2ccc(SC)cc2)n1,1.4,5.0,x
Cc1ccccc1N(CC(=O)Nc1cccc(Cl)c1Cl)S(C)(=O)=O,-0.3,5.1,0.4
CC(Oc1cccc(NC(=O)c2ccc(Br)cc2)c1)C(=O)c1ccccc1 (stereo not given),0.4,43.0,0.7
C=C1C(=O)O[C@@H]2C[C@@]3(C)[C@@H](O)C[C@@H](O)C(=C)[C@@H]3C[C@H]12,-2.1,82.8*,-3.8
COc1ccc(S(=O)(=O)Nc2ccc3c(c2)C(=O)N([C@H](C)CO)C[C@H](C)[C@H](CN(C)S(=O)(=O)c2ccc(Cl)cc2)OCCCC[C@@H](C)O3)cc1,3.6,107.2*,-7.1
